According to PubChem BioAssay AID1345085 (National Center for Advancing Translational Sciences (NCATS), 2018):
Inconclusive results are not listed. A number with no mark means an inactive call. The source made the active and inactive calls. Calls follow the shape of the dose curve; as a rule, active = well fitted cell-killing curve with a large enough effect; inconclusive = small, poorly fitted or top-dose-only effect, or effect the other way; inactive = no such curve, though single readings can be large or run the other way.

System: CASKI
Test: Confirmatory qHTS for gynecologic anti-cancer compounds from libraries of approved drugs and bioactive compounds; also: nearly all actives have a fitted effect of over 55% in size
Settings: gynecologic cancer cell panel viability, ATPlite luminescence, 48 h; series mostly up to 57.6 µM; activity change, negative = viability loss: at the top concentration
Method in brief: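 Cells (1,000/well) were plated, left 16 h at 37 C/5% CO2, then given compound at 11 concentrations (1:3) from 57.5 uM to 0.977 nM for 48 h. ATPlite luminescence after 15 min at room temperature gave IC50 values.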
% is scaled to controls: 0 for no effect and ±100 for the full control effect; potency is read from the fitted curve at half-maximal effect.

Compound | Potency | activity change, negative = viability loss
C[C@H]1CCC/C=C/C2C[C@H](O)C[C@H]2[C@H](O)/C=C/C(=O)O1 (some centres undefined) | 0.611 µM (active) | –
O=C(O)Cc1ccccc1 | – | -0.845%
CCN1CCN(C(=O)Cc2ccc(Nc3ncc(F)c(Nc4ccc(C(=O)Nc5ccccc5Cl)cc4)n3)cc2)CC1 | – | 4.94%
C[C@]12CC[C@H]3[C@@H](CCC4=CC(=O)CC[C@@H]43)[C@@H]1CC[C@@H]2OC(=O)CCc1ccccc1 | – | -1.32%
CCOc1ccccc1-n1c(C(C)N2CCN(C(=O)COc3ccc(Cl)cc3)CC2)nc2ccccc2c1=O (centres undefined) | – | -12.3%
C=C(C)[C@H]1Cc2c(ccc3c2O[C@@H]2COc4cc(OC)c(OC)cc4[C@@H]2C3=O)O1 | 0.109 µM (active) | –
CCC(=O)O[C@H]1CC[C@H]2[C@@H]3CCC4=CC(=O)CC[C@]4(C)[C@H]3CC[C@]12C | – | -19.4%
C/C=C(/C)C(=O)O[C@H]1C(C)=C2[C@H]([C@@H]1OC(=O)CCCCCCC)[C@@](C)(OC(C)=O)C[C@H](OC(=O)CCC)[C@@]1(O)[C@H]2OC(=O)[C@@]1(C)O | 34.3 µM (active) | –
Cc1sc2c(c1C)C(c1ccc(Cl)cc1)=NC(CC(=O)OC(C)(C)C)c1nnc(C)n1-2 (centres undefined) | 7.69 µM (active) | –
